These results are taken from PubChem BioAssay.

The subject of experiment [1] is Plasmodium falciparum Sir2 (PF13_0152, Sir2A). Briefly: Plasmodium falciparum Sir2A binding compounds – biochemical, small-molecule microarray, 635 nm fluorescence, primary screen (AID 1098).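 Note: score merges spot fluorescence intensity with its signal-to-noise ratio.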 As to conditions: fluorescence 635 nm, higher = more signal.
A short description of experiment [2]: probe aDKK1 binding to arrayed compounds – biochemical, biotinylated probe, 635/667 nm fluorescence, primary screen (AID 1099).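 Note: score merges 667nm spot fluorescence with signal to noise across triplicate slides.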 The following applies: small-molecule microarray, higher = more signal.
Experiment [3] is described as follows: probe aCHRDL2 binding to arrayed compounds – biochemical, biotinylated probe, 635/667 nm fluorescence, primary screen (AID 1100). As to conditions: small-molecule microarray, higher = more signal.
Experiment [4] in a line: change in splice reporter luminescence, either direction, cell-based, HEK293, spliceosome inhibition project, primary screen (AID 1101).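 Note: HEK293 cells carrying a splicing-competent luciferase reporter gene; test concentration not given here.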 As to conditions: HEK293 splicing luciferase reporter, 24 h, higher = more signal, called active from +8 up or from −8 down. Background: Reporter assays use an easily measured gene product as a stand-in for the process of interest.
In experiment [5] the target is Fibroblast growth factor 10 (Homo sapiens) (UniProt O15520). Nature of the experiment: compounds binding fibroblast growth factor 10 – biochemical, small-molecule microarray, 635 nm fluorescence, primary screen (AID 1102). The following applies: FGF10 binding, fluorescence 635 nm, higher = more signal.
Fibroblast growth factor 10 (Homo sapiens), sequence (O15520 whole entry, looked up): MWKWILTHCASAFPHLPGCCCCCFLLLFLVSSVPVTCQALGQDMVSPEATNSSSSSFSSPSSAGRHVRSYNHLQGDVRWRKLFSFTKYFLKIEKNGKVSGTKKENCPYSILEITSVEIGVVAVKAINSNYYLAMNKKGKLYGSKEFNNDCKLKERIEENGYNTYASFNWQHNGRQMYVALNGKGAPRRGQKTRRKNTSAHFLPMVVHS
Experiment [6] concerns glycogen synthase kinase-3 (GSK3A per assay name; protocol says GSK3B). Briefly: compounds binding glycogen synthase kinase-3 – biochemical, small-molecule microarray, 635 nm fluorescence, GSK3A, primary screen (AID 1103). Note: the record names both GSK3A and GSK3B. The following applies: fluorescence 635 nm, higher = more signal.
Experiment [7] addresses Epidermal growth factor receptor (Homo sapiens) (UniProt P00533). Briefly: compounds binding epidermal growth factor receptor – biochemical, small-molecule microarray, 635 nm fluorescence, primary screen (AID 1104).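 Note: score merges 667 nm emission intensity with spot signal to noise over triplicate slides.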 As to conditions: EGFR binding, higher = more signal.
For experiment [8], the target named is Follistatin-related protein 3 (Homo sapiens) (UniProt O95633). Briefly: compounds binding follistatin-related protein 3 – biochemical, small-molecule microarray, 635 nm fluorescence, primary screen (AID 1105).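 Note: score merges emission near 667 nm and signal to noise per printed spot across three slides.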 As to conditions: FSTL3 binding, higher = more signal.
Follistatin-related protein 3 (Homo sapiens), sequence (O95633 whole entry, looked up): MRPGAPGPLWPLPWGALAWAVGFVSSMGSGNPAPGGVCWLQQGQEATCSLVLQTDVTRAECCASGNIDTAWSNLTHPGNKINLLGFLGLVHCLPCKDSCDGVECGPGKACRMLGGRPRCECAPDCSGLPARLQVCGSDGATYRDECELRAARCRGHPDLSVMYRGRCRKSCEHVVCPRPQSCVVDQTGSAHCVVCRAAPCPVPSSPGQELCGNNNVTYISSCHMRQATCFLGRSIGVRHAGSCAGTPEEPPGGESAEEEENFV
In experiment [9] the target is Dickkopf-related protein 1 (Homo sapiens) (UniProt O94907). Nature of the experiment: small molecules binding DKK1 protein – biochemical, small-molecule microarray, 635 nm fluorescence scan, primary screen (AID 1106).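 Note: score merges emission near 667 nm with signal to noise over three replicate slides.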 The following applies: higher = more signal.
Dickkopf-related protein 1 (Homo sapiens), sequence (O94907 whole entry, looked up): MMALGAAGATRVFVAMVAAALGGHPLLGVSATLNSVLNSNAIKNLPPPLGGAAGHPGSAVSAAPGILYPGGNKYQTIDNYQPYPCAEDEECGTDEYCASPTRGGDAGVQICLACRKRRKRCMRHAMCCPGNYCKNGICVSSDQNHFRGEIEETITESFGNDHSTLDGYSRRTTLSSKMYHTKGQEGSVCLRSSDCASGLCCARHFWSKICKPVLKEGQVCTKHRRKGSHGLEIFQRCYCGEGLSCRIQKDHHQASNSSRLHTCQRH
Experiment [10] deals with Inhibin beta A chain (activin A). Briefly: small molecules binding activin A – biochemical, small-molecule microarray, 635 nm fluorescence scan, primary screen (AID 1107).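 Note: mouse activin A protein probed at 4.33 µg/mL on printed slides; score merges bound-protein fluorescence near 667 nm with spot signal-to-noise.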 As to conditions: INHBA, higher = more signal.
Experiment [11] relates to Human papillomavirus type 1a protein E7 (residues 44-93). Nature of the experiment: small molecules binding HPV E7 44-93 – biochemical, small-molecule microarray, residues 44-93, 635 nm fluorescence, primary screen (AID 1108).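 Note: E7 fragment applied at 1 µg/mL in TBST for 1 h at 4 C; score combines spot fluorescence with its signal to noise ratio.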 As to conditions: fluorescence 635 nm, higher = more signal.
A short description of experiment [12]: hepatitis C replication reporter changes, two-sided – Huh7 cells, luciferase reporter, HCV replication inhibitor project, primary screen (AID 1109).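 Note: huh7 hepatoma cells harbouring a luciferase neomycin HCV replicon reporter; luciferase luminescence as measure of HCV replicon replication; test concentration not given here.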 As to conditions: Huh7 HCV replicon luciferase reporter, 48 h; higher = more signal.
In experiment [13] the target is Left-right determination factor 2 (Homo sapiens) (UniProt O00292). Nature of the experiment: small molecules binding LEFTY2 protein – biochemical, small-molecule microarray, 635 nm fluorescence scan, primary screen (AID 1110). As to conditions: higher = more signal.
Left-right determination factor 2 (Homo sapiens), sequence (O00292 whole entry, looked up): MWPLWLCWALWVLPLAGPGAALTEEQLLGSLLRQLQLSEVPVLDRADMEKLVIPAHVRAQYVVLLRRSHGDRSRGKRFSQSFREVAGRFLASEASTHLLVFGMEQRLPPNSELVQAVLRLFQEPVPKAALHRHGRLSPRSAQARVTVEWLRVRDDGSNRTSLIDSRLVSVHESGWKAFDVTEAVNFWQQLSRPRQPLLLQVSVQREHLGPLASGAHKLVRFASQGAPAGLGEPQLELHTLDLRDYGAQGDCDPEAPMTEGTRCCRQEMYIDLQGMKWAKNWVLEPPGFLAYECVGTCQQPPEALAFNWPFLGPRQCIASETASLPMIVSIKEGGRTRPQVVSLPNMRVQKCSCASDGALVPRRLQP
Experiment [14] deals with Calmodulin-1 (Homo sapiens) (UniProt P0DP23). Briefly: small molecules binding calmodulin-1 with EGTA – biochemical, small-molecule microarray, Cy5-labelled CALM1, profiling panel (AID 1111).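 Note: labelled calmodulin applied in Tris saline Tween buffer holding calcium plus EGTA and DTT.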 As to conditions: Cy5-CALM1 binding fluorescence, higher = more signal.
For experiment [15] the target is unchanged. Briefly: small molecules binding Ca-loaded calmodulin-1 – biochemical, small-molecule microarray, Cy5-labelled CALM1, plus calcium, artefact control for SMM control-protein annotation, profiling panel (AID 1112).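 Note: score merges spot fluorescence with signal to noise from triplicate slides.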 As to conditions: Cy5-CALM1 binding fluorescence, higher = more signal.
A short description of experiment [16]: probe aWnt5a binding to arrayed compounds – biochemical, biotinylated probe, 635/667 nm fluorescence, primary screen (AID 1113).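 Note: score merges 667 nm fluorescence intensity with signal-to-noise per printed feature.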 As to conditions: small-molecule microarray, higher = more signal.
A short description of experiment [17]: probe aShh binding to arrayed compounds – biochemical, biotinylated probe, 635/667 nm fluorescence, primary screen (AID 1114).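 Note: probe is biotin-labelled aShh protein from a stem cell growth factor screen; measures binding of labelled protein to compounds printed on the slide; score merges feature fluorescence at 667 nm with signal-to-noise.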 As to conditions: small-molecule microarray, higher = more signal.
Experiment [18] is described as follows: probe aNog binding to arrayed compounds – biochemical, biotinylated probe, 635/667 nm fluorescence, primary screen (AID 1115).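 Note: probe is biotinylated aNog protein used at 0.15 µg/mL for 1 h at 4 C; z-score combines 667 nm fluorescence of each spot with its signal to noise.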 The following applies: small-molecule microarray, higher = more signal.
Experiment [19] deals with Torsin-1A-interacting protein 1 (Homo sapiens) (UniProt Q5JTV8). Briefly: compound microarray binding of lysate hLAP1 – cell lysate, small-molecule microarray, COS7 lysate, 635/667 nm fluorescence, primary screen (AID 1116). The following applies: 635 nm fluorescence, higher = more signal.
Torsin-1A-interacting protein 1 (Homo sapiens), sequence (Q5JTV8 whole entry, looked up): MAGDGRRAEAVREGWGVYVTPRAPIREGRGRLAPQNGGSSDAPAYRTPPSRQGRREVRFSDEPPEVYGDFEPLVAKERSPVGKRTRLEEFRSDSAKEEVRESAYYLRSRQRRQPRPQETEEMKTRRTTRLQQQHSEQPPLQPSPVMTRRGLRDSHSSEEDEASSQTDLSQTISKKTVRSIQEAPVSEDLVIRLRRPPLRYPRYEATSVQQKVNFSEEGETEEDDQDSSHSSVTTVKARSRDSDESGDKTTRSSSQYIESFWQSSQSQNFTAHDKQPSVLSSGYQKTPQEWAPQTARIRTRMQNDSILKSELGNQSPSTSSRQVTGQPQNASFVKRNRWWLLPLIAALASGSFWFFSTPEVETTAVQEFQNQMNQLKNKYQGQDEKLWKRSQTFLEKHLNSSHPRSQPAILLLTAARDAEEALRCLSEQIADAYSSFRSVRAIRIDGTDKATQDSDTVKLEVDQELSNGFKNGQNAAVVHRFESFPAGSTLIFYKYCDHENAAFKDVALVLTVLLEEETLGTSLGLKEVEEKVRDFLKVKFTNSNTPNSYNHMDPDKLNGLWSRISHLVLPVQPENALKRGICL
Experiment [20] has as its target Alpha-bungarotoxin (Bungarus multicinctus) (UniProt P60615). Nature of the experiment: compounds binding labelled alpha-BTX control protein – biochemical, small-molecule microarray, Alexa647 label, 635/667 nm fluorescence, artefact control for SMM control protein annotation, profiling panel (AID 1117). As to conditions: alpha-BTX-A647 binding fluorescence, higher = more signal.

Structures are written as SMILES. Calls of active or inactive are those of the source.

Epidermal growth factor receptor (Homo sapiens), sequence (P00533 whole entry, looked up): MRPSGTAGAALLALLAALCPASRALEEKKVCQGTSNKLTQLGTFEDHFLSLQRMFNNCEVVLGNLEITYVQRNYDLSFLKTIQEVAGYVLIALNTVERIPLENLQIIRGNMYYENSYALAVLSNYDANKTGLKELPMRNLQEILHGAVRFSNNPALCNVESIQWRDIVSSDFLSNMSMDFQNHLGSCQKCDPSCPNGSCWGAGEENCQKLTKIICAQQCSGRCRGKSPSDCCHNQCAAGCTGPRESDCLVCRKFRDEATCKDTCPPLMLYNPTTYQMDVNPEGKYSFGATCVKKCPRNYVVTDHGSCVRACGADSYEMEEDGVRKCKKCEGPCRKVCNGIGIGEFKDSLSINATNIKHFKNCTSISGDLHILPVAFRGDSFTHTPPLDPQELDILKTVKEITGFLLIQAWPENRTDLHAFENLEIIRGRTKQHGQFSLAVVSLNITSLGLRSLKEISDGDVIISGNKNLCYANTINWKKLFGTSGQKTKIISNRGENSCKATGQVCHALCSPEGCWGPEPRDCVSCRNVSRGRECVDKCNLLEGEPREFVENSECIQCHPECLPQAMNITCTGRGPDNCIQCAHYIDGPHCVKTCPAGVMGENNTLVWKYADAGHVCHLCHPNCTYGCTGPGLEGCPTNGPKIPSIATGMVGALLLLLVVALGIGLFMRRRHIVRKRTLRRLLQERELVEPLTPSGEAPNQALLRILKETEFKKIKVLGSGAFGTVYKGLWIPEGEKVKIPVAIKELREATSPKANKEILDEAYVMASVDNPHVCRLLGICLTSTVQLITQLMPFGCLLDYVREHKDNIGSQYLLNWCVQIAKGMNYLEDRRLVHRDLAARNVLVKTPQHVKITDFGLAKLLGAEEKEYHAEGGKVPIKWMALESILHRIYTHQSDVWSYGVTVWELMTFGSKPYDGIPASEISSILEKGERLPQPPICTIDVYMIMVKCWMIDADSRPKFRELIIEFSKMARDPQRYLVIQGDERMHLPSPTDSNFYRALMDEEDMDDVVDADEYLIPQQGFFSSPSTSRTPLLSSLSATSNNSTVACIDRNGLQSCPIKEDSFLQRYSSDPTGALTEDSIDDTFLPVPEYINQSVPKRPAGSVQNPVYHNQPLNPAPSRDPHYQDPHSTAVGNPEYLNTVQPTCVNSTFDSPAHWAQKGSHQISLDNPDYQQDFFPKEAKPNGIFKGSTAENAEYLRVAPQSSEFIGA
Alpha-bungarotoxin (Bungarus multicinctus), sequence (P60615 whole entry, looked up): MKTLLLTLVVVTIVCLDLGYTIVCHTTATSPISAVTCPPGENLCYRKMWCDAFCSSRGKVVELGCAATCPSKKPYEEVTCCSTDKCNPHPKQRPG

On to `CN1C2C=C(CCCO)C(C3C(=O)N(C(N)=O)C(=O)C32)C1c1ccc(CN2CCCC2)cc1` (stereo not given), for which the composite z-score in experiment [1] is -0.323; in experiment [2], -0.284; in experiment [3], -0.257; in [5], -0.367; in experiment [6], -0.563; in experiment [7], -0.376. Moreover, the composite z-score in [8] is -0.658; in experiment [9], -0.544; in experiment [10], -0.751; in experiment [11], 0.138; in experiment [13], -0.943; in experiment [14], -0.224. Besides, the composite z-score in experiment [15] was 0.0344; in experiment [16] it was -0.243; in experiment [17], 0.0278; in [18], -0.328; in experiment [19], 0.0727; in experiment [20], 0.236. The z-score was -0.0848 (inactive) in [4] and -0.149 in [12].
As to `C=CCOC(=O)[C@H]1[C@@H]2C(=O)O[C@@H](c3ccccc3)[C@@H](c3ccccc3)N2[C@@H](c2ccc(OCCOC(=O)[C@@H]3C[C@@H]4C(=O)N5CCC[C@H]5C(=O)N4[C@@H]3c3cccc(OCCO)c3)cc2)[C@]12C(=O)Nc1ccccc12`, the composite z-score was 1.19 in experiment [1]; -0.0198 in experiment [2]; 0.0715 in experiment [3]; 1.12 in experiment [5]; 1.31 in experiment [6]; 0.5 in experiment [7]. Moreover, the composite z-score in [8] turned out to be 0.895; in experiment [9], 0.651; in experiment [10] it was 0.563; in experiment [11], 0.862; in experiment [13] it was 0.91; in experiment [14] it was 0.551. In addition, the composite z-score in [15] was 0.0319; in experiment [16], 0.0079; in experiment [17], 0.0381; in experiment [18], -0.378; in [19] it was 0.834; in experiment [20], 1.34. The z-score was -0.978 (inactive) in [4] and -1.24 in experiment [12].
For the compound `CCCCc1cn(C[C@H](Cc2ccccc2)NC(=O)N[C@H](CO)CCc2oc(C(C)=O)c(C(=O)OC)c2C(=O)OC)nn1`, the composite z-score in [1] was 0.595; in experiment [2] it was -0.164; in experiment [3], -0.22; in experiment [5] it was 1.04; in experiment [6], 1.02; in experiment [7] it was 0.717. The composite z-score was 1.4 in experiment [8]; 0.485 in experiment [9]; -0.0075 in experiment [10]; 1.39 in experiment [11]; 1.26 in experiment [13]; 0.451 in experiment [14]. Also, the composite z-score in experiment [15] is -0.693; in [16], -0.0045; in experiment [17] it was 0.184; in experiment [18] it was -0.0965; in [19], 0.644; in [20], 0.463. For the same compound, the z-score in [4] is -0.949 (inactive); in [12], -0.639.
In the case of `CCOc1cc(C(O)C2C=CC3C(=O)N(c4ccccc4)C(=O)C3N2Nc2ccccc2)ccc1O` (stereo not given), the composite z-score in [1] is 0.716; in [2] it was -0.0126; in experiment [3], 0.834; in [5], 0.671; in experiment [6], 0.0622; in experiment [7] it was -0.114. Moreover, the composite z-score in experiment [8] is 0.128; in [9] it was -0.832; in experiment [10] it was 0.829; in experiment [11], 1.31; in [13], 0.181; in experiment [14], 0.0041. Also, the composite z-score was -0.748 in experiment [15]; -0.0312 in experiment [16]; 0.191 in [17]; 0.387 in experiment [18]; 0.604 in experiment [19]; 0.147 in experiment [20]. Moreover, the results for the z-score in experiment [4] and in experiment [12] were 0.608 (inactive) and -0.0374, respectively.
`COCCOC(=O)N1C(=O)[C@@]2(c3cc(C#CCNC(N)=O)ccc31)[C@H](C(=O)NC[C@H](O)c1ccccc1)[C@H]1C(=O)O[C@H](c3ccccc3)[C@H](c3ccccc3)N1[C@@H]2c1ccccc1OCCO`: the composite z-score was 1.5 in [1]; -0.547 in [2]; 0.218 in experiment [3]; 1.04 in [5]; 0.628 in [6]; 0.366 in experiment [7]. The composite z-score in experiment [8] was 1.01; in experiment [9] it was 0.711; in [10] it was 1.05; in [11], 1.35; in experiment [13], 0.0826; in experiment [14], 1.96. Further, the composite z-score was 0.0588 in experiment [15]; 0.207 in [16]; -0.0375 in experiment [17]; 1.32 in [18]; 0.667 in [19]; 1.43 in [20]. Besides, the z-score was -0.0247 (inactive) in experiment [4] and -0.807 in experiment [12].
For the compound `O=C(O)[C@@]1(CCS(=O)(=O)c2ccccc2)COC(c2ccc(OCCCO)cc2)=N1`, the composite z-score in experiment [1] was 0.6; in [2] it was 0.458; in experiment [3], 1.05; in experiment [5], 0.0185; in experiment [6], -0.62; in experiment [7] it was -0.939. For the same compound, the composite z-score is -0.928 in experiment [8]; -1.17 in [9]; 1.19 in experiment [10]; 0.182 in [11]; -0.691 in experiment [13]; -0.0602 in experiment [14]. The composite z-score is 0.24 in experiment [15]; -0.129 in [16]; 0.0062 in [17]; -0.463 in [18]; 2.98 in experiment [19]; 0.451 in experiment [20]. Besides, the results for the z-score in [4] and in experiment [12] were 0.733 (inactive) and -0.615, respectively.
